Experimental data as given in PubChem BioAssay AID2796 (The Scripps Research Institute Molecular Screening Center, 2010).
Among all 320,000 compounds or so, about 8,000 (2.5%) were called active. Rule as the data show it: active = activation above about 47%; inactive = the rest. This excerpt belongs to a sample that is enriched for actives.

What follows are compounds tested against Aryl hydrocarbon receptor (Homo sapiens) (UniProt P35869) (assay: AHR activators, primary screen, cell-based, luminescence, luciferase reporter, human (AID 2796;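 also: 0% = vehicle wells and 100% = reference agonist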)). Details: AHR-responsive luciferase reporter cells, at 5 µM, hits give high values.
Sequence of Aryl hydrocarbon receptor (Homo sapiens) (P35869 whole entry, looked up): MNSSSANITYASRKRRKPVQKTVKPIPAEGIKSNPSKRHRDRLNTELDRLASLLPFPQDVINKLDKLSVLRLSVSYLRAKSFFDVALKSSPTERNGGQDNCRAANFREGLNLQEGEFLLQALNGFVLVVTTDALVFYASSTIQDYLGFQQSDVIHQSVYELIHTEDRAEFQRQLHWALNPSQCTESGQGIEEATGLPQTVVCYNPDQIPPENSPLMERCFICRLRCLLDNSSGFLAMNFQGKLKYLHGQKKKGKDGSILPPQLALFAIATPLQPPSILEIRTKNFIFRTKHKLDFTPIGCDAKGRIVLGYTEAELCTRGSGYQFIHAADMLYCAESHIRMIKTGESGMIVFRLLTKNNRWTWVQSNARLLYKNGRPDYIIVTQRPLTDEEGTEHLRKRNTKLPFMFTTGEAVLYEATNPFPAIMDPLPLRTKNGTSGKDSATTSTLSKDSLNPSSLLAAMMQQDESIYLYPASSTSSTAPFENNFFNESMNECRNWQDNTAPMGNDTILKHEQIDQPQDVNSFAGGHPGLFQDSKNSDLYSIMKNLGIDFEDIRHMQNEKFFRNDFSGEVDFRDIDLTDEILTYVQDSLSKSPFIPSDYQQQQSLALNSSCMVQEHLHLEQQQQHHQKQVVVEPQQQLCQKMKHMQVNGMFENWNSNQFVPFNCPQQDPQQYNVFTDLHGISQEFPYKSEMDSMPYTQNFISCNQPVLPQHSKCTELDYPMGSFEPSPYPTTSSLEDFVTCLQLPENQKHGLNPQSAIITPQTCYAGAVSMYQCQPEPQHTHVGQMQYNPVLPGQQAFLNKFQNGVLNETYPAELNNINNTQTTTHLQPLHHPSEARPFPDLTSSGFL
In the case of `CCN(CC(=O)Nc1ccc(OC)cc1)C(=O)CSCc1ccc(C)cc1`, the activation is reported as 0.1% (inactive).
For `O=C(OCC(=O)N1CCCC1)c1ccc(Cl)nc1`, the activation was -1.12% (inactive).
In the case of `O=C(Nc1cccnc1Cl)c1cc(-c2ccccc2O)on1`, the activation is reported as 5.22% (inactive).
For `c1ccc(-c2nnc(SCc3nc4ccccc4[nH]3)o2)cc1`, the activation was 59.8% (active).
With `CC(C)OC(=O)Cn1nc(C(F)(F)F)c2c1CCCC2` the activation was -2.63% (inactive).
With `Cc1ccc(-n2[nH]c(C)c(/C=N/NC(=O)c3cccc([N+](=O)[O-])c3)c2=O)cc1C` the activation was 15.9% (inactive).
`CCCn1c(CCNc2nc(-c3ccc(OC)cc3)cs2)nc2ccccc21` was tested, and the activation was 15% (inactive).
With `O=C1c2ccccc2C(=O)C1c1ccccc1F` the activation was 1.57% (inactive).
With `CCn1c2ccccc2c2cc(NC(=S)N3CCOCC3)ccc21` the activation was 46% (inactive).
In the case of `Cc1c(-c2ccccc2)n[nH]c1C(=O)N=Nc1c(O)[nH]c2ccccc12`, the activation is reported as -6.16% (inactive).
In the case of `CC(C)C(=O)Nc1c(O)c2ccccc2[nH]c1=O`, the activation is reported as -0.12% (inactive).
In the case of `Cc1cc(=O)[nH]c(N/N=C/c2ccc3c(c2)OCCO3)n1`, the activation is reported as 14.6% (inactive).
`C=CCNC(=S)N1CCc2[nH]c3ccccc3c2C1` was tested, and the activation was 73.6% (active).
With `Cc1cc2oc3ccc(NCCC4CCCN4C)cc3c(=O)c2cc1C` (configuration not stated) the activation was 2.97% (inactive).
For `O=C(Nc1ccc(-c2csc(Nc3cccc(C(F)(F)F)c3)n2)cc1)c1cccc(C(F)(F)F)c1`, the activation was 114% (active).
For `O=C(Nc1ccc(N2CCCCC2)cc1)c1cc(S(=O)(=O)N2CCOCC2)ccc1F`, the activation was 0.49% (inactive).
In the case of `O=C(CCNC(=O)c1ccccc1)Nc1nc2ccccc2s1`, the activation is reported as 24.7% (inactive).
For `C=CCn1c(CCNC(=O)c2cccs2)n[nH]c1=S`, the activation was -2.49% (inactive).
In the case of `COc1ccccc1/C=N/Nc1nc(C)c(C(C)=O)s1`, the activation is reported as 33.6% (inactive).
`Cc1cc(C)c(NC(=O)CN2CCOCCOCCOCCOCC2)c(C)c1` was tested, and the activation was 0.35% (inactive).
`NNc1nc2c(Cl)cccc2s1` was tested, and the activation was 115% (active).
With `CS(=O)(=O)N1CCCC(C(=O)N2CCOCC2)C1` (configuration not stated) the activation was -4.42% (inactive).
In the case of `Cc1sc(NC(=O)c2ccc3ncsc3c2)c(C(N)=O)c1C`, the activation is reported as 5.88% (inactive).
With `COc1ccc2sc(-c3ccccc3OC)c(-c3ccc(OCCN4CCCC4)cc3)c2c1` the activation was 1.65% (inactive).
In the case of `O=C(CC1C(=O)NCCN1Cc1ccc(-c2ccccc2)cc1)NCc1ccncc1` (configuration not stated), the activation is reported as 0.69% (inactive).
In the case of `[O-][N+]12CCCCC1CCCC2CO` (configuration not stated), the activation is reported as -0.51% (inactive).
With `Cc1nnc(SCC(=O)Nc2cccc(N)c2)n1-c1ccccc1` the activation was 7.29% (inactive).
`CCS(=O)(=O)N1Cc2ccccc2CC1C(=O)Nc1nc2ccc(F)cc2s1` (configuration not stated) was tested, and the activation was -3.42% (inactive).
In the case of `O=C(NCc1ccncc1)c1ccc(NS(=O)(=O)c2cccc([N+](=O)[O-])c2)cc1`, the activation is reported as -0.44% (inactive).
In the case of `O=C(NCc1ccco1)c1cccn2c(=O)c3c4c(sc3nc12)CCCC4`, the activation is reported as 48.2% (active).
For `O=C(CN1CCN(c2ccc(Cl)cc2)CC1)c1ccccc1`, the activation was 73.2% (active).
In the case of `COc1ccc(-c2ccc3nnc(SCC(=O)Nc4ccc(NC(C)=O)cc4)n3n2)cc1`, the activation is reported as 3.13% (inactive).
`COc1cccc(CC(=O)Nc2ccc(-c3csc(C)n3)cc2)c1` was tested, and the activation was -4.95% (inactive).
In the case of `CCC(c1nnnn1C1CCCC1)N(Cc1cccs1)Cc1cc2cccc(C)c2[nH]c1=O` (configuration not stated), the activation is reported as 54.6% (active).
With `CN(CC(=O)Nc1ccc(F)cc1)CC(=O)N1CCCCC1` the activation was 3.11% (inactive).
For `Brc1ccc(C2CC(c3ccccc3)=Nc3ccccc3N2)cc1` (configuration not stated), the activation was 104% (active).
In the case of `CN(CC(=O)NCCc1ccc(S(N)(=O)=O)cc1)CC(=O)Nc1ccc(F)c(F)c1F`, the activation is reported as 1.42% (inactive).
`COc1ccccc1C(=O)N(Cc1ccc(C)o1)C1CCS(=O)(=O)C1` (configuration not stated) was tested, and the activation was -1.67% (inactive).
For `COC(=O)c1c(NC(C)=O)sc(C(=O)Nc2ccccc2OC)c1C`, the activation was 47.1% (active).
With `CCN1CCN(C(=O)c2cc3cc4ccc(OC)cc4nc3s2)CC1` the activation was 2.17% (inactive).
With `CCOc1ccc(CN2CCN(Cc3ccon3)CC2CCO)cc1` (configuration not stated) the activation was 7.62% (inactive).
For `O=c1[nH]c2cccnc2n1-c1ccc([N+](=O)[O-])cc1`, the activation was 60.9% (active).
For `Cc1cccc(-c2oc3ccc(-c4ccc5c(c4)OCO5)cc3c2C#Cc2cncn2C)c1`, the activation was 26.5% (inactive).
In the case of `CC(=O)c1cc2c(cc1N)OCO2`, the activation is reported as 6.34% (inactive).
In the case of `COn1c(-c2ccc(Cl)cc2Cl)nc2ncccc21`, the activation is reported as 2.64% (inactive).
For `Cc1cc(C)nc(SCc2cn3c(C)cc(C)nc3n2)n1`, the activation was 7.09% (inactive).
With `CCOC(=O)c1ccc(NC(=O)Cc2cccs2)cc1` the activation was 0.34% (inactive).
For `CCC(C)NC(=O)C1CCCN(C(=O)NC2CCCCC2)C1` (configuration not stated), the activation was 2.48% (inactive).
In the case of `Cc1ccc(NC(=O)c2cc3ccccc3o2)cc1`, the activation is reported as 25.5% (inactive).
`COCCN1C2=C(COC(C)(C)C2)C(=S)NC1c1ccccc1` (configuration not stated) was tested, and the activation was 0.78% (inactive).
`Cc1cccc(Nc2nc(NCCO)nc(N3CCCC3)n2)c1` was tested, and the activation was 19.5% (inactive).
`COc1ccc(/C=N/NC(=O)c2ccc3c(c2)OCCO3)c(OC)c1` was tested, and the activation was 2.32% (inactive).
For `Clc1ccccc1SCc1nc2ccccc2[nH]1`, the activation was -2.01% (inactive).
With `CCOC(=O)c1ccc2[nH]c3c(c2c1)CCCC3NC=O` (configuration not stated) the activation was 115% (active).
For `O=C(Cc1ccccc1)NNC(=O)C1CCN(c2ncccn2)CC1`, the activation was 0.76% (inactive).
With `CC1(C)CC(=O)C=C(c2ccc3ncccc3c2)C1` the activation was 8.47% (inactive).
In the case of `CCC1(c2ccccc2)NC(=O)N(CC(=O)Nc2ccccc2C(=O)NC2CCCC2)C1=O` (configuration not stated), the activation is reported as 1.57% (inactive).
For `CC(C)=CCN1CCN(Cc2ccc(Oc3ncccn3)cc2)CC1CCO` (configuration not stated), the activation was -1.11% (inactive).
`O=C(CN(c1ccc2c(c1)OCCO2)S(=O)(=O)c1ccccc1)Nc1ccc2c(c1)OCO2` was tested, and the activation was 79.1% (active).
For `CCOC(=O)CSc1ccccn1`, the activation was -0.06% (inactive).
`CC(=O)c1ccc(S(=O)(=O)N2CCN(c3nc4c(C)c(C)ccc4cc3C#N)CC2)cc1` was tested, and the activation was -2.8% (inactive).
For `O=C(Nc1ccc(OC(F)(F)F)cc1)c1ccc2c(c1)no[n+]2[O-]`, the activation was 93.6% (active).
